According to PubChem BioAssay (NCI):
Compounds without any hit were thinned out: in the full panel of roughly 79,000, 15% have a hit. Calls of active or inactive are those of the source. Rule as the data show it: active = growth inhibition above about 70%; inactive = the rest.

Tests used:
[1] = NCI Yeast Anticancer Drug Screen. Data for the mlh1 strain (AID 171);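 also: 0% = growth of vehicle-treated control cultures of the same strain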; settings: S. cerevisiae mlh1 strain growth inhibition, hits give high values
Summary of the method: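 Yeast screen: mutant strain plus compound, growth scored against vehicle control wells.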

[2] = NCI Yeast Anticancer Drug Screen. Data for the sgs1 strain (AID 173);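 also: 0% = growth of vehicle-only control cultures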; settings: S. cerevisiae sgs1 mutant, hits give high values
Summary of the method: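 Inhibition of yeast growth served as the measure. The mutant strain was treated with each compound, and growth was normalised to cultures receiving vehicle alone.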

[3] = NCI Yeast Anticancer Drug Screen. Data for the mlh1 rad18 strain (AID 175); settings: S. cerevisiae mlh1 rad18 strain growth inhibition, hits give high values
Summary of the method: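 Compound-treated yeast growth, normalised to vehicle controls. Strain bears defined DNA repair mutations.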

[4] = NCI Yeast Anticancer Drug Screen. Data for the rad18 strain (AID 177); settings: S. cerevisiae rad18 mutant growth inhibition, hits give high values
Summary of the method: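 Inhibition values reflect reduced yeast growth compared with vehicle-treated controls, using a strain engineered with a DNA damage repair defect.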

[5] = NCI Yeast Anticancer Drug Screen. Data for the rad52 strain (AID 147);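 also: 0% = growth of vehicle-treated control cultures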; settings: S. cerevisiae rad52 mutant growth inhibition, hits give high values
Summary of the method: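 Genetically altered yeast (DNA damage repair defect) treated with compound; inhibition calculated relative to vehicle.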

[6] = NCI Yeast Anticancer Drug Screen. Data for the wt1 strain (AID 149);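 also: 0% = growth of vehicle-treated wt1 cultures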; settings: S. cerevisiae wt1 strain (SPY 50644) growth inhibition, hits give high values
Summary of the method: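 Readout: yeast growth inhibition, normalised to vehicle controls, in the wt1 strain exposed to test compounds.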

[7] = NCI Yeast Anticancer Drug Screen. Data for the rad50EPP+ strain (AID 151);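 also: 0% = growth of vehicle-treated control cultures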; settings: S. cerevisiae rad50 mutant strain, hits give high values
Summary of the method: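 Strain rad50EPP+; compound exposure; % growth inhibition vs vehicle.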

[8] = NCI Yeast Anticancer Drug Screen. Data for the rad50 strain (AID 155);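 also: 0% = growth of vehicle-only cultures of the same strain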; settings: S. cerevisiae rad50 strain growth inhibition, hits give high values
Summary of the method: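 Compounds were tested on a yeast strain with an engineered DNA damage repair alteration; the reported value is growth inhibition normalised to vehicle treatment.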

[9] = NCI Yeast Anticancer Drug Screen. Data for the mec2-1 strain (AID 157); settings: S. cerevisiae mec2-1 strain, hits give high values
Summary of the method: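 Cells of the genetically defined mec2-1 yeast strain are incubated with test compound. Inhibition of growth is calculated against vehicle-treated controls.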

[10] = NCI Yeast Anticancer Drug Screen. Data for the rad14 strain (AID 159);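 also: 0% = growth of vehicle-treated control cultures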; settings: S. cerevisiae rad14 strain growth inhibition, hits give high values
Summary of the method: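 Compound-treated yeast with a defined DNA-repair lesion; growth inhibition normalised to vehicle-treated cultures.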

[11] = NCI Yeast Anticancer Drug Screen. Data for the sgs1 mgt1 strain (AID 161);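 also: 0% = growth of cultures given vehicle only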; settings: S. cerevisiae sgs1 mgt1 strain, hits give high values
Summary of the method: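 Read-out: growth inhibition vs vehicle controls. Cells: mutant yeast strain deficient in DNA damage repair.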

[12] = NCI Yeast Anticancer Drug Screen. Data for the CLN2oe strain (AID 163);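 also: 0% = growth of vehicle-only control cultures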; settings: S. cerevisiae CLN2oe strain, hits give high values
Summary of the method: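 Strain altered in cell-cycle control, incubated with compound; growth compared to solvent-treated controls.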

[13] = NCI Yeast Anticancer Drug Screen. Data for the cln2 rad14 strain (AID 165);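 also: 0% = growth equal to vehicle treated cultures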; settings: S. cerevisiae cln2 rad14 strain, hits give high values
Summary of the method: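 The screen exposed genetically defined yeast (cln2 rad14) to test compounds and scored growth inhibition relative to vehicle-treated controls.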

[14] = NCI Yeast Anticancer Drug Screen. Data for the bub3 strain (AID 167); settings: S. cerevisiae bub3 mutant strain, hits give high values
Summary of the method: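 Growth of a checkpoint-deficient yeast mutant is measured after compound exposure. Values represent inhibition relative to vehicle.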

[15] = NCI Yeast Anticancer Drug Screen. Data for the wt2 strain (AID 169);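 also: 0% = growth of vehicle-treated yeast cultures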; settings: S. cerevisiae wt2 strain growth inhibition, hits give high values
Summary of the method: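 Steps: yeast strain treated with compound; growth recorded; inhibition calculated relative to cultures given vehicle alone.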

[16] = at 5.0 µM (retest, dose inferred, filed as 0.5)
[17] = at 50.0 µM (retest, dose inferred, filed as 5.0)

Measured: growth inhibition

CCc1nc(N)nc(N)c1-c1ccc(NCCCCCCN)c([N+](=O)[O-])c1
active: [3]; at 50.0 µM 97.2%
inactive: [1]; at 1.2 µM -4% | [1]; at 3.7 µM -1% | [1]; at 11.0 µM 0% | [1]; at 33.0 µM -6% | [1]; at 100.0 µM -5% | [2]; at 1.2 µM -3% | [2]; at 3.7 µM -2% | [2]; at 11.0 µM -3% | [2]; at 33.0 µM -5% | [2]; at 100.0 µM -3% | [3]; [16] -27% | [3]; [17] -34% | [4]; at 1.2 µM -4% | [4]; at 3.7 µM -6% | [4]; at 11.0 µM -5% | [4]; at 33.0 µM -17% | [4]; at 100.0 µM -23%

CCC(c1ccc(O)cc1)C(CC)c1ccc(OCCN)cc1 (centres undefined)
active: [5]; at 100.0 µM 88% | [8]; at 100.0 µM 88% | [10]; at 100.0 µM 98% | [11]; [17] 76% | [12]; at 100.0 µM 83% | [14]; at 100.0 µM 72% | [15]; at 100.0 µM 92% | [1]; at 100.0 µM 91% | [2]; at 100.0 µM 94% | [3]; [17] 87% | [4]; at 100.0 µM 91%
inactive: [5]; at 1.2 µM -5% | [5]; at 3.7 µM 0% | [5]; at 11.0 µM 0% | [5]; at 33.0 µM 11% | [6]; at 1.2 µM -4% | [6]; at 3.7 µM -4% | [6]; at 11.0 µM -8% | [6]; at 33.0 µM -8% | [6]; at 100.0 µM 27% | [7]; at 1.2 µM -3% | [7]; at 3.7 µM 1% | [7]; at 11.0 µM 12% | [7]; at 33.0 µM 1% | [7]; at 100.0 µM 10% | [8]; at 1.2 µM 0% | [8]; at 3.7 µM -1% | [8]; [16] 18% | [8]; at 11.0 µM 3% | [8]; at 33.0 µM 27% | [8]; [17] 69% | [8]; at 50.0 µM 27.9% | [9]; at 1.2 µM -3% | [9]; at 3.7 µM -3% | [9]; [16] -4% | [9]; at 11.0 µM -7% | [9]; at 33.0 µM -4% | [9]; [17] 8% | [9]; at 50.0 µM 6.25% | [9]; at 100.0 µM 64% | [10]; at 1.2 µM -3% | [10]; at 3.7 µM 1% | [10]; at 11.0 µM 3% | [10]; at 33.0 µM 17% | [11]; [16] 0% | [11]; at 50.0 µM 60.1% | [12]; at 1.2 µM -1% | [12]; at 3.7 µM -4% | [12]; at 11.0 µM 5% | [12]; at 33.0 µM 19% | [13]; [16] -2% | [13]; [17] 25% | [13]; at 50.0 µM -1.25% | [14]; at 1.2 µM -2% | [14]; at 3.7 µM -3% | [14]; [16] -19% | [14]; at 11.0 µM -7% | [14]; at 33.0 µM -1% | [14]; [17] 62% | [14]; at 50.0 µM 45.1% | [15]; at 1.2 µM -2% | [15]; at 3.7 µM -9% | [15]; at 11.0 µM 6% | [15]; at 33.0 µM 8% | [1]; at 1.2 µM -3% | [1]; at 3.7 µM -4% | [1]; at 11.0 µM -5% | [1]; at 33.0 µM 12% | [2]; at 1.2 µM -23% | [2]; at 3.7 µM -46% | [2]; at 11.0 µM -18% | [2]; at 33.0 µM 15% | [3]; [16] 12% | [3]; at 50.0 µM 14.6% | [4]; at 1.2 µM -7% | [4]; at 3.7 µM -6% | [4]; at 11.0 µM -6% | [4]; at 33.0 µM 0%

Cc1ccc(Nc2c3c(c(C#N)c4nc5ccccc5n24)CCCC3)cc1
inactive: [5]; at 1.2 µM 6% | [5]; at 3.7 µM 21% | [5]; at 11.0 µM 24% | [6]; at 1.2 µM 7% | [6]; at 3.7 µM 26% | [6]; at 11.0 µM 23% | [6]; at 33.0 µM 40% | [6]; at 100.0 µM 59% | [7]; at 1.2 µM 14% | [7]; at 3.7 µM 23% | [7]; at 11.0 µM 27% | [7]; at 33.0 µM 38% | [7]; at 100.0 µM 31% | [8]; at 1.2 µM 1% | [8]; at 3.7 µM 32% | [8]; [16] 31% | [8]; at 11.0 µM 23% | [8]; at 50.0 µM 63.3% | [9]; at 1.2 µM -15% | [9]; at 3.7 µM 15% | [9]; [16] 12% | [9]; at 11.0 µM 11% | [9]; at 33.0 µM 65% | [9]; [17] 58% | [9]; at 50.0 µM 66% | [10]; at 1.2 µM 1% | [10]; at 3.7 µM 10% | [10]; at 11.0 µM 10% | [10]; at 33.0 µM 25% | [10]; at 100.0 µM 36% | [11]; [16] 16% | [11]; [17] 30% | [12]; at 1.2 µM 20% | [12]; at 3.7 µM 34% | [12]; at 11.0 µM 21% | [12]; at 100.0 µM 62% | [13]; [16] 21% | [13]; [17] 14% | [14]; at 1.2 µM 8% | [14]; at 3.7 µM 15% | [14]; [16] 26% | [14]; at 11.0 µM 23% | [14]; [17] 34% | [15]; at 1.2 µM 4% | [15]; at 3.7 µM -8% | [15]; at 11.0 µM 59% | [1]; at 1.2 µM -5% | [1]; at 3.7 µM 15% | [1]; at 11.0 µM 22% | [2]; at 1.2 µM 30% | [2]; at 3.7 µM 34% | [2]; at 11.0 µM 29% | [3]; [16] 28% | [3]; [17] 68% | [3]; at 50.0 µM 6.1% | [4]; at 1.2 µM 6% | [4]; at 3.7 µM 27% | [4]; at 11.0 µM 38%
active: [5]; at 33.0 µM 70% | [5]; at 100.0 µM 72% | [8]; at 33.0 µM 71% | [8]; [17] 74% | [8]; at 100.0 µM 70% | [9]; at 100.0 µM 73% | [11]; at 50.0 µM 74.5% | [12]; at 33.0 µM 70% | [13]; at 50.0 µM 72.8% | [14]; at 33.0 µM 74% | [14]; at 50.0 µM 78.8% | [14]; at 100.0 µM 76% | [15]; at 33.0 µM 74% | [15]; at 100.0 µM 72% | [1]; at 33.0 µM 78% | [1]; at 100.0 µM 78% | [2]; at 33.0 µM 77% | [2]; at 100.0 µM 81% | [4]; at 33.0 µM 75% | [4]; at 100.0 µM 72%
